From PubChem BioAssay
JMJD2A Tudor inh – JMJD2A Tudor domain (human) inhibition. O75164. AlphaScreen JMJD2A-Tudor / H3K4me3 peptide binding. Potency, µM (series often up to 114 µM), actives largely listed as inhibitors. hit rate 4.4% among 390,000; note: nearly all actives have a fitted effect of over 50% in size
HP1b binding inh – blocks HP1-beta chromodomain binding to methylated histone tails. AlphaScreen HP1-beta / biotin-H3K9me3 peptide binding. Potency, µM (top dose mostly 114 µM), actives largely listed as inhibitors. hit rate 0.56% among 390,000; note: nearly all actives have a fitted effect of over 70% in size
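HP1-beta protein (50 nM final) preincubated 30 min at room temperature with biotinylated H3(1-18)K9me3 peptide (50 nM) in PBS pH 7.4, 0.01% Tween-20, then compound added for 30 min. AlphaScreen streptavidin donor/nickel chelate acceptor beads (10 ug/mL final), 30 min dark, luminescence read.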
BAZ2B inh – blocks human BAZ2B | AID 504333 | Potency, µM (series often up to 114 µM), usual class: inhibitors | AlphaScreen BAZ2B-H3K14Ac peptide displacement | hit rate 4.4% among 360,000 | Q9UIF8; note: nearly all actives have a fitted effect of over 60% in size
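Complex of BAZ2B and biotin-H3K14Ac (50 nM apiece) forms over 30 min at RT, then faces library compounds up to 110 uM for another 30 min; AlphaScreen beads added, 20 min dark incubation, luminescence read.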
PI5P4Ka inh – PI5P4K alpha (human) kinase inhibition | PI5P4Kalpha enzyme, ADP-Glo luminescence, 60 min; hits give low values | max response, % | hit rate 1.2% among 330,000 | P48426; active = max response of -50% or lower; inconclusive = between -30% and -50%; inactive = -30% or higher; note: value at the top dose of about 77 µM
Target sequence (P48426 whole entry, looked up): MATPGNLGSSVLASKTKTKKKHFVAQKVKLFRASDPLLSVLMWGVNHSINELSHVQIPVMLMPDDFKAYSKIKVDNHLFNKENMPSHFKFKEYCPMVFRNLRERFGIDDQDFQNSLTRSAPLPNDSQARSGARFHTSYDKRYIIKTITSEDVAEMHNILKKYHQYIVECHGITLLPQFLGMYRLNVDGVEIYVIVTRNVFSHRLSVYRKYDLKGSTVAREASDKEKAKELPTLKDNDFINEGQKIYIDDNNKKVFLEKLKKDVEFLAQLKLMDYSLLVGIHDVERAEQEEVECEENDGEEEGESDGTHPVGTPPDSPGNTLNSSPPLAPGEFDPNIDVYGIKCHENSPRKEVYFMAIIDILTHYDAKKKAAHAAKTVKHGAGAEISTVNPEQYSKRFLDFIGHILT
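PI5P4Kalpha ADP-Glo assay; 5 microM ATP final; 60 min RT reaction; HEPES pH 7.4/EGTA/CHAPS, 5% DMSO; controls lacking substrate or enzyme; luminescent end-point.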
G9a block – blocks human histone lysine methyltransferase G9a; hit rate 8.8% among 350,000; Potency, µM (titrated, usually from 102 µM), hits mostly inhibitors; G9a H3K9 monomethylation, AlphaScreen, 2 h; Q96KQ7; AID 504332; note: nearly all actives have a fitted effect of over 75% in size
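G9a (20 nM) was preincubated 15 min with compound, then reacted 2 h at room temperature with 500 nM biotin-H3K9 peptide and 20 µM SAM. Monomethyl-H3K9 detected by AlphaScreen using anti-H3K9me1 antibody.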
L3MBTL1 inh – L3MBTL1 (human) inhibition. Q9Y468. AlphaScreen L3MBTL1–H3K9me1 peptide binding. Potency, µM (series often up to 57.1 µM), actives largely listed as inhibitors. hit rate 0.66% among 230,000. AID 485360; note: nearly all actives have a fitted effect of over 60% in size
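First, the protein-peptide complex forms for 30 min at room temperature (L3MBTL1 50 nM, biotinylated H3K9me1 peptide 75 nM). Next, compounds are pin-transferred and incubated 30 min. Finally, AlphaScreen beads are added and read after 30 min.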
A number is an active result; – = inactive; ? = inconclusive; · = not tested or not shown; [ ] = remark or other dose. Compounds with a hit are over-represented: about 11% of the library has one in this group of screens. Unless noted, calls come from the whole dose curve; as a rule, active = well fitted inhibition curve with a large enough effect; inconclusive = small, poorly fitted or top-dose-only effect; inactive = no such curve, though single readings can be large or run the other way.

SMILES	JMJD2A Tudor inh	HP1b binding inh	BAZ2B inh	PI5P4Ka inh	G9a block	L3MBTL1 inh
Cc1ccn2c(Nc3ccccc3)c(-c3c[nH]c4ccccc34)nc2c1	22µM	?	10µM	·	8.9µM	·
Cc1ccc(C2(CCNCc3ccc(N(C)C)cc3)CCOC(C(C)C)C2)cc1 (stereo not given)	40µM	?	35µM	–	?	?
[O-][n+]1cccc2c(Br)cc(Br)c(O)c21	–	–	·	–	50.1µM	·
CCOc1ccc(OCCOCCn2ccnc2)cc1	8.9µM	?	79µM	–	?	·
CCOC(=O)c1c(N)sn(-c2ccccc2C)c1=S	56µM	–	?	?	5.6µM	–
CC(=O)Nc1sc(N)nc1-c1ccccc1	–	–	–	–	?	·
COc1ccc(-n2c(=O)/c(=C\c3cccs3)s/c2=C(/C#N)C(=O)N2CCN(C)CC2)cc1	–	–	–	–	50µM	·
Cc1nc(Nc2ccc(C(=O)O)cc2)nc(Nc2ccc(C(=O)O)cc2)c1[N+](=O)[O-]	–	–	–	-56	45µM	–
COc1ccc(-c2noc(CNS(=O)(=O)c3ccc(Br)cc3)n2)cc1OC	–	–	–	·	–	·
COc1cc(NS(=O)(=O)c2cc3c(cc2C)N(C)CCO3)cc(OC)c1OC	–	–	–	·	–	·
Cc1cc(C)nc(NC(=O)CSc2nc3ccccc3s2)n1	–	–	–	·	–	·
CC(C)CNC(=S)N(CCN(C)C)Cc1cc2cc3c(cc2[nH]c1=O)OCO3	–	–	–	–	–	–
CCN(c1ccc(NC(=O)c2ccc(N3CCCC3=O)cc2)cc1)C(C)C	–	–	–	?	3.55µM	–
COc1ccc(Cn2ccc3nc(C)c(C(=O)NCc4ccc(SC)cc4)cc3c2=O)cc1	–	–	–	·	–	·
O=C(O)c1cccc(-n2sc3ccccc3c2=O)c1	2.82µM	–	8.91µM	-102.9	–[0.501 µM]	–
Cc1snc(SCc2ccc(F)cc2)c1C#N	–	–	–	–	–	·
N#Cc1c2nc3ccccc3nc2n2cc(NC(=O)c3ccc(F)cc3)ccc12	18µM	–	?	?	3.2µM	–
COc1cc2c(cc1OC)n(CC(=O)c1ccc(F)cc1)c(=O)n1nc(CCn3nc(C)cc3C)nc21	–	–	–	·	–	·
Cc1ccc(Cn2c(CNC(=O)c3ccc(Cl)c([N+](=O)[O-])c3)nc3cccnc32)cc1	–	–	?	·	–	·
COc1ccc2nc3cc(Cl)ccc3c(Nc3ccc(O)c(CN4CCN(C)CC4)c3)c2c1	32µM	16µM	·	?	·	·
CCc1ccccc1NC(=O)CN(c1ccccc1)S(=O)(=O)c1ccsc1C(=O)OC	–	–	–	·	–	·
CCN(CC)c1ccc(NC(=O)CSc2n[nH]c(-c3ccco3)n2)cc1	?	–	40µM	–	4.5µM	–
[O-]/C(=C(\C(=S)Nc1cccc2ccccc12)[n+]1ccccc1)c1ccc(OC(F)F)cc1	–	–	35µM	–	45µM	?
CN(CCOc1ccccc1)CC(=O)Nc1cccc(Br)c1	1.58µM	–	?	–	11.2µM	–
Cc1ccc(-c2c3c(nc4sc(C(N)=O)c(N)c24)CCCC3)o1	–	–	?	–	44.7µM	–
SMILES	JMJD2A Tudor inh	HP1b binding inh	BAZ2B inh	PI5P4Ka inh	G9a block	L3MBTL1 inh
COc1cc(C(=O)Nc2ccccc2OCc2cc(=O)n3cc(C)sc3n2)cc(OC)c1OC	–	–	–	·	–	·
COc1ccc(-c2nc3cc(C(C)C)ccc3o2)cc1NC(=O)COc1ccc(C)cc1C	–	–	–	·	–	·
CC(=O)NC[C@@H]1CN(c2ccc(N3CCOCC3)c(F)c2)C(=O)O1	·	·	·	·	–	·
COc1ccc(NC(=S)N2CCN(Cc3cccc(F)c3)CC2)c(OC)c1	–	–	?	–	·	–
CCc1c(C)sc(NC(=O)c2ccco2)c1C#N	–	–	–	–	·	·
CCOc1ncccc1C(=O)N1CCN(c2cc(Cl)ccc2C)CC1	50µM	–	–	–	–	·
O=C(O)C/C(=C\c1ccc(N2CCOCC2)c([N+](=O)[O-])c1)c1nc2ccccc2s1	–[11.4 µM]	–	50µM	-54	?	–
COCC(=O)N1CCC2(CCCN(C(=O)Nc3ccc(OC)cc3)C2)CC1	·	·	·	·	–[12.7 µM]	·
